{"source": "PubChem BioAssay (NCI)", "note": "This is part of a sample that, as a whole, favours compounds with a hit. Of some 83,000 tested, about 20% had one in any assay.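 Note: values are percent growth. 100 is the growth of untreated cells, values between 100 and 0 indicate rising inhibition; between -100 and 0 indicates cell death.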 Values without a mark were called inactive. Active and inactive are the calls of the source. The calls were made as follows: active = growth percent below 10; inactive = the rest."}
{"tested_on": "HL-60(TB) leukemia", "assay": "NCI-60 one-dose screen, 48 h (100 = growth as untreated, 0 = no growth, -100 = all killed)", "settings": "10 µM unless noted"}
{"smiles": "O=c1[nH]c2c3ccncc3cc(-c3cccc(Cl)c3)c2c2cnccc12", "growth": "17.6%"}
{"smiles": "O=C(c1ccccc1)c1c(/C=C/c2ccc(Cl)cc2)nc2ccccc2c1/C=C/c1cccs1", "growth": "102%"}
{"smiles": "COCCn1cc(-c2nc(-c3cc4cccnc4n3C)cs2)c2ccccc21", "growth": "42.2%"}
{"smiles": "COC(=O)c1c(C)nc(Nc2nc3ccccc3s2)nc1-c1ccc(Cl)cc1Cl", "growth": "96.3%"}
{"smiles": "COc1ccc2nc3cc(Cl)ccc3c(Nc3cc(C(C)C)c(O)cc3C)c2c1", "growth": "7.64% (active)"}
{"smiles": "CC(=O)c1ccc(Nc2nc(Cl)nc(Oc3c(Cl)cccc3Cl)n2)cc1", "growth": "97.8%"}
{"smiles": "COc1cc2c(=O)[nH]c3cc([N+](=O)[O-])ccc3c2cc1[N+](=O)[O-]", "growth": "71.1%"}
{"smiles": "O=C1CSC(c2ccccc2Cl)N1c1nnc(-c2ccncc2)o1", "note": "(centres undefined)", "growth": "95.2%"}
{"smiles": "CC(c1cc(Cl)ccc1O)c1cc(Cl)ccc1O", "growth": "34.1%"}
{"smiles": "CCOC(=O)C(=O)C=P(c1ccccc1)(c1ccccc1)c1ccccc1", "growth": "103%"}
{"smiles": "CN(Cc1ccccc1)Cc1ccccc1", "growth": "93.4%"}
{"smiles": "COc1ccc(N2CCN(c3ccc(NC4=C(Cl)C(=O)c5ncccc5C4=O)cc3)CC2)cc1", "growth": "53%"}
{"smiles": "O=C1/C(=C\\c2ccccc2)CN(C(=O)c2ccccc2F)C/C1=C\\c1ccccc1", "growth": "10.1%"}
{"smiles": "Cc1cc2c(c(C)c1Cl)C(=O)/C(=C/c1ccc(O)c(O)c1)O2", "growth": "108%"}
{"smiles": "CCCCN(CCCC)c1ccc(C(=NC(C)CCCN(CC)CC)c2ccc(N(C)C)cc2)cc1", "note": "(centres undefined)", "growth": "-32.1% (active)"}
{"smiles": "CC1(c2ccccc2)CO1", "note": "(centres undefined)", "growth": "105%"}
{"smiles": "C(=N\\Nc1nnn(Cc2ccccc2)n1)/c1ccccc1", "growth": "5.57% (active)"}
{"smiles": "N#C/C(=C\\c1ccc(-c2ccc(Cl)cc2)o1)c1ccc(Cl)cc1", "growth": "96.1%"}
{"smiles": "CC(C)Sc1nc(NNC(N)=S)c(C#N)c(-c2ccc(F)cc2)n1", "growth": "94.9%"}
{"smiles": "O=C(Cn1c[n+](CC(=O)c2ccc(-c3ccccc3)cc2)c2ccccc21)Nc1cccc2cccnc12", "growth": "-37.2% (active)"}
{"smiles": "C[C@H]1[C@H](C)CC[C@]2(C(=O)NCC#CCN3CCN(C)CC3)CC[C@]3(C)C(=CC[C@@H]4[C@@]5(C)Cc6c([nH]c7ccccc67)C(C)(C)[C@@H]5CC[C@]43C)[C@H]12", "growth": "63.9%"}
{"smiles": "O=[N+]([O-])CC(c1ccccc1)c1c[nH]c2ccccc12", "note": "(centres undefined)", "growth": "7.86% (active)"}
{"smiles": "CC(C)CCNCC(C)(C)O", "growth": "99.3%"}
{"smiles": "CN(C)C(=O)OCc1nc2c(N3CCOCC3)nc(-c3ccccc3)nc2n1C", "growth": "-29.2% (active)"}
